According to PubChem BioAssay (EPA / NIEHS):
Calls of active or inactive are those of the source. Rule for the calls: active = hit-call score of the fitted dose curve at least 0.9, where 1 is the maximum; inactive = score below 0.9.

Test: ATG_PXRE_CIS: Attagene CIS-FACTORIAL HepG2 Assay for human Pregnane X Receptor Element (PXRE) (AID 2282957)
Settings: HepG2 Attagene CIS-FACTORIAL PXRE reporter, mRNA; actives raise or lower the signal
Procedure, shortened: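 HepG2 cells transiently transfected with cis-regulated multiple reporter transcription units; endogenous factor activity measured as reporter mRNA 24 h after dosing. RT-PCR, fluorescent primer extension, HpaI digestion, capillary electrophoresis; bidirectional fit versus DMSO baseline.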

SMILES | outcome | AC50
C=C(C)C(=O)OCCC(F)(F)C(F)(F)C(F)(F)C(F)(F)C(F)(C(F)(F)F)C(F)(F)F | inactive | –
CCCCCCCCCCCCCCCC[N+](C)(C)Cc1ccccc1 | inactive | –
CC(C)(C)C(=O)CC(=O)C(F)(F)C(F)(F)C(F)(F)F | inactive | –
C(=C(c1ccccc1)c1ccccc1)c1ccccc1 | – | 4.4 µM (active)
CCCCNc1ccccc1 | – | 100 µM (active)
O=C(O)C(F)(F)C(F)(F)C(F)(F)F | inactive | –
FC(F)(F)C(F)(F)C(F)(F)N(C(F)(F)C(F)(F)C(F)(F)F)C(F)(F)C(F)(F)C(F)(F)F | inactive | –
O=S(=O)(OCC(F)F)C(F)(F)F | inactive | –
COC(OC(C)=O)c1ccccc1 (configuration not stated) | inactive | –
FC(F)(Br)C(F)(F)C(F)(F)C(F)(F)C(F)(F)C(F)(F)Br | inactive | –
O=C(O)C(F)(OC(F)(F)C(F)(OC(F)(F)C(F)(F)C(F)(F)F)C(F)(F)F)C(F)(F)F (configuration not stated) | inactive | –
O=C(O)C(F)(F)C(F)(F)C(F)(F)C(F)(F)C(F)(F)C(F)(F)C(F)(F)C(F)(F)C(F)(F)C(F)(F)C(F)(F)C(F)(F)C(F)(F)F | – | 21.8 µM (active)
O=C(O)C(F)(F)C(F)(F)C(F)(F)C(F)(F)C(F)(F)C(F)(F)C(F)(F)C(F)(F)C(F)(F)C(F)F | – | 18.8 µM (active)
O=C(O)C(F)(F)C(F)(F)C(F)F | inactive | –
CCCCCCOC(=O)c1ccccc1O | – | 62.5 µM (active)
NC(=O)C(F)(F)C(F)(F)C(F)(F)C(F)(F)F | inactive | –
FC(F)(F)C(F)(F)C(F)(F)C(F)(F)C(F)(F)C(F)(F)CC1CO1 (configuration not stated) | inactive | –
